According to PubChem BioAssay (NCATS):
Records with an inconclusive call do not appear. Where a call stands in place of a potency, no number is given. Activity calls are given as the source filed them. The call rests on the fitted dose curve; in most records, active means well fitted inhibition curve with a large enough effect; inconclusive means small, poorly fitted or top-dose-only effect; inactive means flat fitted curve, though single readings scatter.

Biological target: Phospholipid hydroperoxide glutathione peroxidase GPX4 (Homo sapiens) (UniProt P36969)
Experiment: Primary qHTS Assay for Inhibitors of Recombinant Selenoprotein Glutathione Peroxidase 4 (GPX4) (AID 1845192); further: nearly all actives have a fitted effect of over 65% in size
Settings: recombinant GPX4, GR-coupled NADPH fluorescence, 15 min; series mostly up to 50 µM
How it was run: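 NADPH consumption, followed by fluorescence at 340/450 nm between 0 and 15 min, reports GPX4 activity via coupled glutathione reductase (100 nM). Enzyme 200 nM was pre-exposed to compound 30 min; 0.5 mM cumene hydroperoxide and 1 mM GSH served as substrates.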
Potency means the concentration at half of the fitted maximal effect.

Phospholipid hydroperoxide glutathione peroxidase GPX4 (Homo sapiens), sequence (P36969 whole entry, looked up): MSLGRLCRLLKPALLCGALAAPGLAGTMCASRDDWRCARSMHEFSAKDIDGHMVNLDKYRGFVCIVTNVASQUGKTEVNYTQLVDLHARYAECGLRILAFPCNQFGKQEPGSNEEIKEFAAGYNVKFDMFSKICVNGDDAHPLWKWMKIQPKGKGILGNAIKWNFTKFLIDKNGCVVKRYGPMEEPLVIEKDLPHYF

For `C=CCN1CCc2nc(N)sc2CC1`, which Potency is on record?
Its Potency is “inactive”.

For `O=C1C(=O)c2ccccc2C(O)=C1C1CCC(c2ccc(Cl)cc2)CC1` (configuration not stated), which Potency is on record?
Its Potency is “inactive”.

How did the Potency turn out when `CCN1CCCC(OC(=O)C(c2ccccc2)c2ccccc2)C1` (configuration not stated) was run?
Its Potency is “inactive”.

For `COc1cc(C(=O)NCc2ccc(OCCN(C)C)cc2)cc(OC)c1OC`, which Potency is on record?
Its Potency is “inactive”.

How did the Potency turn out when `CCCc1ncc(C[n+]2ccccc2C)c(N)n1` was run?
Its Potency is “inactive”.

`CCc1ccc(C(=O)C(C)CN2CCCCC2)cc1` (configuration not stated) was tested. Which Potency did it give?
Its Potency is “inactive”.

For `CCN(CC)CCOC(=O)C1(c2ccccc2)CCCC1`, which Potency is on record?
Its Potency is “inactive”.

With `c1ccc(-c2nc[nH]c2-c2ccccc2)cc1` as the compound, how does the Potency read?
Its Potency is “inactive”.

With `C=C1c2cccc(O)c2C(O)=C2C(=O)[C@]3(O)C(O)=C(C(N)=O)C(=O)[C@@H](N(C)C)[C@@H]3[C@@H](O)[C@H]12` as the compound, how does the Potency read?
Its Potency is 11.2 µM (active).

With `CN1CCC[C@@H]1CCO[C@](C)(c1ccccc1)c1ccc(Cl)cc1` as the compound, how does the Potency read?
Its Potency is “inactive”.

For `NS(=O)(=O)c1cc(C(=O)O)cc(N2CCCC2)c1Oc1ccccc1`, which Potency is on record?
Its Potency is “inactive”.

`CCN(CC)CCOc1ccccc1C(=O)CCc1ccccc1` was tested. Which Potency did it give?
The Potency was “inactive”.

Which Potency does the source give for `O[C@@H](c1cc(C(F)(F)F)nc2c(C(F)(F)F)cccc12)[C@H]1CCCCN1` here?
The Potency was “inactive”.

For `C[N+]1(C)CCC(=C(c2ccccc2)c2ccccc2)CC1`, which Potency is on record?
Its Potency is “inactive”.

Which Potency does the source give for `C[N+]1(CC2COC(c3ccccc3)(C3CCCCC3)O2)CCCCC1` (configuration not stated) here?
Its Potency is “inactive”.

`C#C[C@]1(OC(C)=O)CC[C@H]2[C@@H]3CCC4=C/C(=N/O)CC[C@@H]4[C@H]3CC[C@@]21CC` was tested. Which Potency did it give?
The Potency was “inactive”.

With `C#C[C@]1(O)CC[C@H]2[C@@H]3CCC4=CC(=O)CC[C@@H]4[C@H]3CC[C@@]21CC` as the compound, how does the Potency read?
Its Potency is “inactive”.

For `CNCCCCOc1ccccc1Cc1ccccc1`, which Potency is on record?
Its Potency is “inactive”.

For `CCc1nn(CCCN2CCN(c3cccc(Cl)c3)CC2)c(=O)n1CCOc1ccccc1`, which Potency is on record?
Its Potency is “inactive”.

Which Potency does the source give for `CCCCc1cc2ccccc2c(OCCN(C)C)n1` here?
The Potency was “inactive”.

For `Oc1c(Cl)cc(Cl)c(Cl)c1Cc1c(O)c(Cl)cc(Cl)c1Cl`, which Potency is on record?
Its Potency is 25.5 µM (active).

`C[C@H]1O[C@@H](O[C@H]2CC[C@@]3(C)[C@H](CC[C@@H]4[C@@H]3C[C@@H](O)[C@]3(C)[C@@H](C5=CC(=O)OC5)CC[C@]43O)C2)C[C@H](O)[C@@H]1O[C@H]1C[C@H](O)[C@H](O[C@H]2C[C@H](O)[C@H](O[C@@H]3O[C@H](CO)[C@@H](O)[C@H](O)[C@H]3O)[C@@H](C)O2)[C@@H](C)O1` was tested. Which Potency did it give?
The Potency was “inactive”.
